High-throughput results deposited in PubChem BioAssay by Sanford-Burnham Center for Chemical Genomics.
Rows were chosen to be rich in hits. Some 31% of all compounds tested hit in one or more screens of this group.
CYP2C9 activ: activators of human CYP2C9 | P11712 | recombinant CYP2C9, luciferin-H conversion, luminescence; stronger effect = higher value; factor 1 = untreated enzyme, 0 = blocked | activation factor at 5 µM | actives 1.4% (n = 96,000) | AID 1024;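 active means activation factor of 2 or more for CYP2C9 at a 5 µM dose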;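 further: 0 = sulfaphenazole-blocked wells and 1 = vehicle-only wells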
Target sequence (P11712 whole entry, looked up): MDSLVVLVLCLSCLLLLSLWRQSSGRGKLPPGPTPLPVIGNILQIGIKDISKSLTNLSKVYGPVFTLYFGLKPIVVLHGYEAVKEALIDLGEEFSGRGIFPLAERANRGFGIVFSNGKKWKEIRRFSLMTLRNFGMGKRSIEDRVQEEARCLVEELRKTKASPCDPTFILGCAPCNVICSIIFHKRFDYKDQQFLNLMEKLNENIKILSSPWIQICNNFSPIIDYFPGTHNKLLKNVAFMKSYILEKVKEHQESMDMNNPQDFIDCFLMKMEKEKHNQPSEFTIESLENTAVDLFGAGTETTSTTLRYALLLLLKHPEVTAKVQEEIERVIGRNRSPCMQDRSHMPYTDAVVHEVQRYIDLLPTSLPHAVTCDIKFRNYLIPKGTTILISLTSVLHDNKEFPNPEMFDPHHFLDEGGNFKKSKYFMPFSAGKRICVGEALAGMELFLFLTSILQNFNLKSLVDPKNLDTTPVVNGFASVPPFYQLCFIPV
CYP2C19 act: increases human CYP2C19 enzyme activity. P33261. recombinant CYP2C19, luciferin-H EGE luminescence; stronger effect = higher value; 0 = fully inhibited enzyme, 1 = untreated enzyme. 96,000 tested, under 10 active. activation factor at 5 µM;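 active means activation factor of at least 2 at 5 µM in the primary screen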;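 further: 0 = wells with 2.5 mM tranylcypromine and 1 = vehicle-only wells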
CYP2C9 inh: blocks human cytochrome P450 2C9 | P11712 | CYP2C9 Supersomes, luciferin-H conversion, luminescence | inhibition, % at 5 µM | actives 20% (n = 96,000) | AID 777;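 active means blocking of liver enzyme CYP2C9 beyond about 50% at 5 µM, limit read from the data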
CYP2C19 inhib: human CYP2C19 inhibition; P33261; CYP2C19 Supersomes, luciferin-H EGE luminescence, 30 min; inhibition, % at 5 µM; actives 21% (n = 96,000);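 active means CYP2C19 inhibition above a set limit at 5 µM in the primary screen, cut at about 50% in these data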;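 further: plate controls were negative control wells for no effect and 2.5 mM tranylcypromine positive control for full effect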
* marks the source's active call; other numbers are inactive results.

SMILES	CYP2C9 activ	CYP2C19 act	CYP2C9 inh	CYP2C19 inhib
Clc1cc(Cl)cc(Nc2ncn[nH]2)c1	1	0.5	4	50*
CC(C)[C@H](NC(=O)Nc1ccccc1F)C(=O)O	1.1	1.2	-14	-18
CC1CCCN(C(=O)C(C)Sc2nc(-c3ccccc3)cc(C(F)(F)F)n2)C1 (stereo not drawn)	0.4	0.3	60*	71*
O=C(Nc1ccc(N2CCN(C(=O)c3ccco3)CC2)c(Cl)c1)c1cc2ccccc2o1	0.1	0.3	92*	71*
Cc1ccccc1C(=O)N1CCN(c2ccc([N+](=O)[O-])c(N3CCOCC3)c2)CC1	0.4	0.5	59*	55*
CN(CC(=O)Nc1ccc(C#N)cc1)Cc1ccc(Cl)cc1Cl	0.1	0.1	90*	94*
COc1ccc2nc(SCC(=O)Nc3ccc4sc(C)nc4c3)c(C#N)cc2c1	0.5	0.8	45	25
CCOC(=O)c1cccc(NC(=O)CSc2nc3ccccc3c(=O)n2CCOC)c1	0.4	0.7	64*	27
Cc1ccc(S(=O)(=O)N2CCC(C(=O)OCC(=O)N3CCc4ccccc43)CC2)cc1	1.1	1	-9	-3
O=C1CC2(CCCCC2)Oc2ccc(O)cc21	0.8	0.4	16	60*
O=C(CSCc1ccccc1)Nc1nccs1	0.6	0.5	44	50*
CCNC(=O)Cn1c(=O)c2c(ncn2Cc2ccccc2)n(Cc2ccccc2)c1=O	0.9	0.1	13	89*
Cc1nc2ccc(S(=O)(=O)NC(C(=O)NCc3ccc4c(c3)OCO4)C(C)C)cc2s1 (stereo not drawn)	0.7	0.5	31	51*
Cc1[nH]c2ccccc2c1/C=C(\C#N)C(=O)NC(C)c1ccccc1 (stereo not drawn)	2.1*	0.9	-111	15
Cc1ccc(Oc2cc(C)nc(-c3ccccc3O)n2)cc1	0.2	0.2	79*	76*
Cc1nn(-c2ccccc2)c2c1C(O)n1c(nc3ccccc31)S2 (stereo not drawn)	0.4	0.3	58*	70*
CSc1ccccc1NC(=O)CN(c1ccccc1)S(=O)(=O)N(C)C	0.6	0.7	40	27
COc1ccccc1-n1nnnc1SCC(=O)NC1CCCC1	2.3*	0.9	-126	11
N#Cc1nc(-c2ccccc2Cl)oc1NCc1ccco1	0.2	0.4	83*	64*
COCCCNC(=O)C1CCN(C(=O)Nc2ccc(Cl)cc2)CC1	0.9	0.9	14	12
Cc1ccccc1C(=O)c1c[nH]c(C(=O)NCc2cccs2)c1	1	1.1	-2	-7
COc1ccc2oc(=O)c(C(=O)Oc3ccc(NC(C)=O)cc3)cc2c1	0.9	0.9	8	9
COc1ccc(C2=Nn3c(nnc3-c3ccco3)SC2)cc1OC	0.4	0.6	57*	37
CC(=O)Nc1cccc(NC(=O)CSc2nnnn2Cc2ccccc2)c1	0.6	0.7	42	32
O=S(=O)(c1cccc(C(F)(F)F)c1)N1CCN(c2ccccc2)CC1	0.9	0.7	6	27
SMILES	CYP2C9 activ	CYP2C19 act	CYP2C9 inh	CYP2C19 inhib
COc1ccccc1NC(=O)Cn1nc(-c2ccc(Cl)cc2)c2ccccc2c1=O	0.3	0.6	70*	41
Cc1ccc(C(=O)Nc2nc3ccccc3n3nnnc23)cc1	1	1	1	2
CCCc1nnc(NC(=O)CCC(=O)N2CCCCCC2)s1	1	0.9	-3	8
COc1ccc(C2C3C(=O)N(Cc4ccccc4)C(=O)C3ON2c2ccccc2)c(OC)c1OC (stereo not drawn)	0.5	0.8	49	21
CCOc1cccc(/C(O)=C2/C(=O)C(=O)N(CCOC)C2c2ccco2)c1 (stereo not drawn)	0.9	1.1	11	-6
O=C1CC(O)(C(F)F)Oc2ccc3ccccc3c21 (stereo not drawn)	0.4	0.2	60*	85*
CC(C)(C)OC(=O)NCCc1nnc(SCc2ccc(Cl)cc2)o1	0.5	0.8	54*	25
CC(C)(C)CC(=O)NC(=S)N1CCCCCC1	1	0.9	0	14
CC(=O)c1cccc(NC(=O)COc2ccc(S(=O)(=O)N3CCCCC3)cc2)c1	0.3	0.3	67*	67*
CCOc1ccc(C(=O)c2ccc(OCC)c(N)c2)cc1N	0.6	0.2	43	76*
COc1ccc(-c2cc(-c3cccs3)c(C#N)c(SCC(=O)NCc3ccccc3)n2)cc1	0.5	1	53*	-1
CCC(=O)Nc1ccc(Nc2ccccc2)cc1	0.9	0.8	6	16
C/C(=N\NC(=O)C(NC(=O)c1ccccc1)C(C)C)c1ccccc1 (stereo not drawn)	1	0.7	-4	32
O=C(COc1ccc(Cl)cc1)N1CCN(c2ncccn2)CC1	0.5	0.3	54*	67*
CCOC(=O)c1c(P(=O)(N2CCOCC2)N2CCOCC2)noc1N	1	0.9	3	11
C[C@H](NC(=O)C1(c2ccccc2)CCN(C(=O)[C@H]2CSCN2C(=O)OC(C)(C)C)CC1)C(=O)O	0.9	0.9	11	9
COc1ccccc1CNC(=O)CCN1C(=O)COc2ccccc21	1.7	0.5	-65	50*
N#Cc1ccccc1OCC(=O)Nc1c(C(=O)C2CC2)oc2ccccc12	0.6	0.8	38	23
CCc1cc(/C(Cc2cscn2)=N\O)c(O)cc1O	0.6	0.7	39	31
CC1CCc2c(sc3nc(CN4CCOCC4)nc(NS(=O)(=O)c4cccc([N+](=O)[O-])c4)c23)C1 (stereo not drawn)	0.2	0.7	84*	26
O=c1oc(/C=C/c2ccco2)nc2sc3c(c12)CCC3	1	1	3	-1
Cc1nc2c(c(=O)n1CCC1=CCCCC1)c1nc3ccccc3nc1n2/N=C/c1ccccc1	0.6	0.9	35	9
COC(=O)c1cc(-c2c(C)oc3cc(OC)ccc3c2=O)c(C)o1	1	1.1	1	-14
O=C(c1cccs1)N(C(=O)c1cccs1)c1ccc(Br)cn1	0	0	99*	100*
Cc1cc(N2CCN(Cc3ccccc3)CC2)n2nc(C)c(-c3ccccc3)c2n1	0.9	0.8	15	16
SMILES	CYP2C9 activ	CYP2C19 act	CYP2C9 inh	CYP2C19 inhib
Cc1ccc(N2CC(C(=O)NCCc3ccc(S(N)(=O)=O)cc3)CC2=O)cc1 (stereo not drawn)	1	1.1	-2	-8
CCc1ccc(C(=O)CSc2n[nH]c(-c3ccncc3)n2)cc1	0	0.1	97*	87*
COc1cc2c(cc1NC(=O)CSc1nnc(Cc3cccs3)n1C)oc1ccccc12	0.4	0.8	57*	15
O=C(CN1c2cccc3cccc(c23)S1(=O)=O)NCc1ccc2c(c1)OCO2	4.1*	0.2	-314	81*
CCOc1ccc(S(=O)(=O)N2CCC(C(N)=O)CC2)c2ccccc12	0.4	1	59*	-4
Cc1ccc(S(=O)(=O)N[C@@H](C)C(=O)N2CCC(C(=O)N3CCC[C@H]3C(=O)O)CC2)cc1	1.1	1.1	-8	-6
Cn1c(=O)n(C)c2cc([N+](=O)[O-])c(N3CCN(S(=O)(=O)c4ccc5ccccc5c4)CC3)cc21	0.6	0.3	40	73*
CCC1(c2cccc(Cl)c2)NC(=O)N(Cc2cc(C(=O)OC)c(C)o2)C1=O (stereo not drawn)	1	0.4	0	62*
O=C(NCCCN1CCCC1=O)c1csc2ccccc12	1.3	1	-26	3
